Experimental data published in PubChem BioAssay (NCI).
This is part of a sample that, as a whole, favours compounds with a hit. Of some 83,000 tested, about 20% had one in any assay.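 Step 1: grow cells in 96-well plates. Step 2: add test compound at a single concentration. Step 3: incubate 48 h. Step 4: record percent growth.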 Calls of active or inactive are those of the source. The calls were made as follows: active = growth percent below 10; inactive = the rest.

These compounds were tested on SK-OV-3 ovarian (assay: NCI-60 one-dose screen, 48 h (100 = growth as untreated, 0 = no growth, -100 = all killed)). Details: 10 µM unless noted.

| SMILES | growth |
| --- | --- |
| Cc1ccc(-c2nc([P+](c3ccccc3)(c3ccccc3)c3ccccc3)c(N3CCOCC3)o2)cc1 | -43.9% (active) |
| Cc1cc(N2CCCCC2)nc(N(CCNc2ccnc3cc(Cl)ccc23)Cc2ccco2)n1 | 77.9% (inactive) |
| Cc1cc(C)c(NC(=O)c2sc3nc4c(cc3c2N)CCCC4)c(C)c1 | 51.3% (inactive) |
| CCNCCCn1c2c(c3ccc([N+](=O)[O-])cc3c1=O)C(=O)c1cc(OC)cnc1-2 | -25.3% (active) |
| CCCC(=O)N1CCCCC1CC (stereo unspecified) | 111% (inactive) |
| C#CCn1c(C)cc(C)c(C#N)c1=O | 118% (inactive) |
| Cc1cc2nc3c4cc([N+](=O)[O-])cc([N+](=O)[O-])c4n(CCN(C)C)c3nc2cc1C | 90.2% (inactive) |
| Cn1c(/C(C#N)=C/c2ccc3ccccc3c2)cc2ccccc21 | 58.8% (inactive) |
| CC(=O)O[C@H]1CC[C@]2(C)[C@H]3C(=O)C=C4[C@@H]5C[C@](C)(C(=O)N6CCCNCC6)CC[C@]5(C)CC[C@@]4(C)[C@]3(C)CC[C@H]2C1(C)C | 70.6% (inactive) |
| Cc1cc(N(CCNc2ccnc3cc(Cl)ccc23)Cc2ccco2)nc(Cl)n1 | -36.3% (active) |
| COc1ccc2c(c1)c(-c1nc(-c3cn(C)c4ncccc34)cs1)cn2CCCN1CCCCC1 | 89.8% (inactive) |
| NC(Cc1ccc(O)cc1)C(=O)N/N=C/c1ccccc1O (stereo unspecified) | 113% (inactive) |
| CC(=O)NC1=C(C#N)C(c2ccccc2Cl)c2c(ccc3ccccc23)O1 (stereo unspecified) | 85% (inactive) |
| COC(=O)[C@]12CC[C@@H](C)[C@H](C)[C@@H]1C1=CC[C@@H]3[C@@]4(C)C=C(O)C(=O)C(C)=C4CC[C@@]3(C)[C@]1(C)CC2 | 61.7% (inactive) |
| N#Cc1c(-c2ccc(O)cc2)c2c(N)nn(-c3ccccc3)c2[nH]c1=O | 102% (inactive) |
| CCN(CC)CCCCCNc1cc(OC(=O)c2ccccc2)cc2cccnc12 | 108% (inactive) |
| Clc1ccc(Cn2cc(-c3nc4ccc(Br)nc4n3Cc3ccc(Cl)cc3)c3cccnc32)cc1 | 80.9% (inactive) |
| Cn1c2c(Cl)c(Cl)ccc2c2c(C#N)c[nH]c(=O)c21 | 107% (inactive) |
| COc1ccc(C(=O)/C=C/c2cc(-c3cc(OC)c(OC)c(OC)c3)n[nH]2)cc1OC | 51.6% (inactive) |

| SMILES | growth |
| --- | --- |
| COC1=C(Br)C(=O)C(OC)=C(Br)C1=O | 110% (inactive) |
| CN(C)c1ccc(N)c2ccccc12 | 85.2% (inactive) |
| Cc1cc(C=O)c(C)c2c1[nH]c1ccccc12 | 106% (inactive) |
| N#CC1=C(N)Oc2c(sc3c(F)cccc23)C1c1ccc(Cl)cc1 (stereo unspecified) | 31% (inactive) |
| COc1ccc(C2C(C#N)=C(N)Oc3c2sc2c(F)cccc32)cc1 (stereo unspecified) | 20.7% (inactive) |
| C=COCCCCCCCCCCCCCCCCCC | 103% (inactive) |
| O=C1C=Cc2ncccc2C1=O | 83.5% (inactive) |
| O=C1c2ccccc2C(=Cc2ccccc2)c2ccccc21 | -3.56% (active) |
| CN(C)c1ccc(C(=O)c2ccc(N(C)C)c(N)c2)cc1N | 24.6% (inactive) |
| O=C1c2cccc3cccc(c23)C(=O)N1CC#Cc1ccc2c3c(cccc13)C(=O)N(CCN1CCNCC1)C2=O | 132% (inactive) |
| C=C1CC[C@@H](C(=O)OC)Cc2nc(C)ccc21 | 109% (inactive) |
| N#C/C(=C\c1ccc(-c2ccccc2)o1)c1nc(-c2ccco2)cs1 | 97.2% (inactive) |
| O=C(/C=C\c1ccc2c(c1)OCO2)/C=C/c1ccc2c(c1)OCO2 | 92% (inactive) |
| Cc1ccc(-c2nc3ccc(Cl)cc3c(=O)n2N2C(=O)CSC2c2ccccc2Cl)cc1 (stereo unspecified) | 36.2% (inactive) |
| CC(=O)OC[C@]12CC[C@@H](/C(C)=N/O)[C@@H]1[C@H]1CC[C@@H]3[C@@]4(C)CCCNC(C)(C)[C@@H]4CC[C@@]3(C)[C@]1(C)CC2 | 62.9% (inactive) |
| C=C1C(=O)O[C@H]2[C@H]1CC/C(COC(=O)NCc1c[nH]c3ccccc13)=C\CC[C@@]1(C)O[C@@H]21 | 86.5% (inactive) |
| O=C1c2cccc3cccc(c23)C(=O)N1CC#Cc1ccc2c3c(cccc13)C(=O)N(CCO)C2=O | 92.4% (inactive) |
| Cc1cc(N2CCOCC2)nc(N(CCCNc2ccnc3cc(Cl)ccc23)Cc2ccco2)n1 | 50.1% (inactive) |
| Cn1c2ccccc2c2c3c(c4c5cccnc5[nH]c4c21)C(=O)N(O)C3=O | 37.5% (inactive) |

The compounds below were run on IGROV1 ovarian in the same assay as above. Details: 10 µM unless noted.

| SMILES | growth |
| --- | --- |
| Cc1ccc(-c2nc([P+](c3ccccc3)(c3ccccc3)c3ccccc3)c(N3CCOCC3)o2)cc1 | 1.46% (active) |
| Cc1cc(N2CCCCC2)nc(N(CCNc2ccnc3cc(Cl)ccc23)Cc2ccco2)n1 | 18.1% (inactive) |
| Cc1cc(C)c(NC(=O)c2sc3nc4c(cc3c2N)CCCC4)c(C)c1 | 62.5% (inactive) |
| CCNCCCn1c2c(c3ccc([N+](=O)[O-])cc3c1=O)C(=O)c1cc(OC)cnc1-2 | -24.1% (active) |
| CCCC(=O)N1CCCCC1CC (stereo unspecified) | 120% (inactive) |
| C#CCn1c(C)cc(C)c(C#N)c1=O | 103% (inactive) |
| Cc1cc2nc3c4cc([N+](=O)[O-])cc([N+](=O)[O-])c4n(CCN(C)C)c3nc2cc1C | 60.2% (inactive) |
| Cn1c(/C(C#N)=C/c2ccc3ccccc3c2)cc2ccccc21 | 21.2% (inactive) |
| CC(=O)O[C@H]1CC[C@]2(C)[C@H]3C(=O)C=C4[C@@H]5C[C@](C)(C(=O)N6CCCNCC6)CC[C@]5(C)CC[C@@]4(C)[C@]3(C)CC[C@H]2C1(C)C | -80.5% (active) |
| Cc1cc(N(CCNc2ccnc3cc(Cl)ccc23)Cc2ccco2)nc(Cl)n1 | -72.1% (active) |
| COc1ccc2c(c1)c(-c1nc(-c3cn(C)c4ncccc34)cs1)cn2CCCN1CCCCC1 | 66.1% (inactive) |
| NC(Cc1ccc(O)cc1)C(=O)N/N=C/c1ccccc1O (stereo unspecified) | 92.8% (inactive) |
| CC(=O)NC1=C(C#N)C(c2ccccc2Cl)c2c(ccc3ccccc23)O1 (stereo unspecified) | 46.1% (inactive) |
| COC(=O)[C@]12CC[C@@H](C)[C@H](C)[C@@H]1C1=CC[C@@H]3[C@@]4(C)C=C(O)C(=O)C(C)=C4CC[C@@]3(C)[C@]1(C)CC2 | 53.6% (inactive) |
| N#Cc1c(-c2ccc(O)cc2)c2c(N)nn(-c3ccccc3)c2[nH]c1=O | 93% (inactive) |
| CCN(CC)CCCCCNc1cc(OC(=O)c2ccccc2)cc2cccnc12 | 105% (inactive) |
| Clc1ccc(Cn2cc(-c3nc4ccc(Br)nc4n3Cc3ccc(Cl)cc3)c3cccnc32)cc1 | 77.3% (inactive) |
| Cn1c2c(Cl)c(Cl)ccc2c2c(C#N)c[nH]c(=O)c21 | 89.5% (inactive) |
| COc1ccc(C(=O)/C=C/c2cc(-c3cc(OC)c(OC)c(OC)c3)n[nH]2)cc1OC | -5.47% (active) |

| SMILES | growth |
| --- | --- |
| COC1=C(Br)C(=O)C(OC)=C(Br)C1=O | 111% (inactive) |
| CN(C)c1ccc(N)c2ccccc12 | 65.1% (inactive) |
| Cc1cc(C=O)c(C)c2c1[nH]c1ccccc12 | 97.6% (inactive) |
| N#CC1=C(N)Oc2c(sc3c(F)cccc23)C1c1ccc(Cl)cc1 (stereo unspecified) | 33.3% (inactive) |
| COc1ccc(C2C(C#N)=C(N)Oc3c2sc2c(F)cccc32)cc1 (stereo unspecified) | 30.6% (inactive) |
| C=COCCCCCCCCCCCCCCCCCC | 118% (inactive) |
| O=C1C=Cc2ncccc2C1=O | 105% (inactive) |
| O=C1c2ccccc2C(=Cc2ccccc2)c2ccccc21 | 40% (inactive) |
| CN(C)c1ccc(C(=O)c2ccc(N(C)C)c(N)c2)cc1N | 72.8% (inactive) |
| O=C1c2cccc3cccc(c23)C(=O)N1CC#Cc1ccc2c3c(cccc13)C(=O)N(CCN1CCNCC1)C2=O | 91.4% (inactive) |
| C=C1CC[C@@H](C(=O)OC)Cc2nc(C)ccc21 | 107% (inactive) |
| N#C/C(=C\c1ccc(-c2ccccc2)o1)c1nc(-c2ccco2)cs1 | 43.1% (inactive) |
| O=C(/C=C\c1ccc2c(c1)OCO2)/C=C/c1ccc2c(c1)OCO2 | 88.9% (inactive) |
| Cc1ccc(-c2nc3ccc(Cl)cc3c(=O)n2N2C(=O)CSC2c2ccccc2Cl)cc1 (stereo unspecified) | 57.5% (inactive) |
| CC(=O)OC[C@]12CC[C@@H](/C(C)=N/O)[C@@H]1[C@H]1CC[C@@H]3[C@@]4(C)CCCNC(C)(C)[C@@H]4CC[C@@]3(C)[C@]1(C)CC2 | 88.9% (inactive) |
| C=C1C(=O)O[C@H]2[C@H]1CC/C(COC(=O)NCc1c[nH]c3ccccc13)=C\CC[C@@]1(C)O[C@@H]21 | 21.2% (inactive) |
| O=C1c2cccc3cccc(c23)C(=O)N1CC#Cc1ccc2c3c(cccc13)C(=O)N(CCO)C2=O | 48.5% (inactive) |
| Cc1cc(N2CCOCC2)nc(N(CCCNc2ccnc3cc(Cl)ccc23)Cc2ccco2)n1 | 10.9% (inactive) |
| Cn1c2ccccc2c2c3c(c4c5cccnc5[nH]c4c21)C(=O)N(O)C3=O | 45.1% (inactive) |
